# According to PubChem BioAssay AID504834 (National Center for Advancing Translational Sciences (NCATS), 2011):
# Screen size: about 320,000 compounds; about 22,000 (6.9%) were called active. Inconclusive results (about 27%) are left out. The list comes from a sample in which actives are over-represented; it also holds similar structures and randomly drawn compounds. A number with no mark means an inactive call. Calls come from the whole dose curve; as a rule, active = well fitted inhibition curve with a large enough effect; inconclusive = small, poorly fitted or top-dose-only effect, or another doubt; inactive = no such curve, though single readings can be large or run the other way.
# Assay: Primary qHTS for delayed death inhibitors of the malarial parasite plastid, 96 hour incubation
# Conditions: P. falciparum luciferase reporter growth; series mostly up to 28.7 µM; activity change, negative = inhibition: at the top concentration
# Summary of the method: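 Two-generation exposure (96 h) targets delayed-death phenotype. Reporter parasites carrying integrated firefly luciferase, in red cells at 2% hematocrit and 0.05% parasitemia final, kept at 37 C, 5% CO2; luminescence loss indicates inhibition.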
# % is set by controls: 0 for no effect and ±100 for the full control effect; potency is the fitted concentration of half-maximal effect.
Compound,"activity change, negative = inhibition [%]",Potency
CN(C)NC(=O)c1csnc1-c1c(Cl)cccc1Cl,-3.91,
CCn1c(SCc2ccccc2)nc2cc(OC)c(OC)cc2c1=O,,2.94 µM (active)
COc1ccc2oc(=N)c(C(=O)Nc3ccc(Br)cc3)cc2c1,257,
CCCCn1c(=S)[nH]c2cc(S(=O)(=O)N3CCCCC3)ccc21,,9.28 µM (active)
CC1CCN(C(=O)c2cccc(S(=O)(=O)N3CCCc4ccccc43)c2)CC1,-9.51,
Cc1cccc(NC(=O)Cn2c(=O)n(Cc3ccccc3)c(=O)c3c(C)c(C)sc32)c1,,14.7 µM (active)
COc1ccccc1NC(=O)C1=C(C)Nc2ncnn2C1c1ccc(C)o1 (stereo unspecified),-29.5,
COc1cc([N+](=O)[O-])ccc1NC(=O)COC(=O)CCOc1ccc(C)cc1,-0.415,
CCc1cccc(C)c1NS(=O)(=O)c1cc(Br)cnc1N,19.6,
CCN(CC)C(=O)C(=O)Nc1cccc(Br)c1,-5.94,
CCn1nc(C(=O)Nc2ccc(N3CCOCC3)cc2)c2ccccc2c1=O,-1.95,
O=c1[nH]c2ccc(S(=O)(=O)N3CCCC3)cc2[nH]1,35.6,
Cc1ccc(S(=O)(=O)N2CCC(C)CC2)cc1C(=O)NCc1ccccn1,6.35,
Cc1cccc2c1N(CC(=O)OC(C)C)C(=O)C2=O,38.3,
Cc1csc(NC(=O)C2=COCCO2)n1,121,
Cc1sc2c(c1C)c(=O)n(-c1ccccc1)c(=O)n2CC(=O)NCC1CCCO1 (stereo unspecified),48.7,
CCCCn1c(N)c(N(CCOC)C(=O)c2cccc(S(=O)(=O)N3CCCCC3)c2)c(=O)[nH]c1=O,-0.352,
Cc1ccc(Nc2nc(-c3ccc(O)cc3O)cs2)nc1,20.1,
O=C(O)c1cc(S(=O)(=O)NC2CCCc3ccccc32)ccc1O (stereo unspecified),5.45,
Cc1nc2nc(C)c(NS(=O)(=O)c3ccc(C(C)(C)C)cc3)c(=O)n2[nH]1,26.3,
COC(=O)c1ccc(COc2cc([N+](=O)[O-])cc3cccnc23)cc1,105,
CC(=O)Nc1ccccc1OC(=O)N1CCOCC1,49.8,
CN(CCC1CCOCC1)Cc1cn[nH]c1-c1ccc(-c2ccccc2)cc1,,13.1 µM (active)
CCCNC(=O)c1c(N)n(-c2ccc(S(N)(=O)=O)cc2)c2nc3ccccc3nc12,38.1,
O=C(CCNS(=O)(=O)c1cccs1)N1CCN(c2ccc(F)cc2)CC1,-21.8,
COc1ccc(NC(=O)NNC(=O)COc2cc(C)c(Cl)c(C)c2)c(OC)c1,15.4,

Compound,"activity change, negative = inhibition [%]",Potency
COc1ccc2[nH]c(C(=O)N3CCN(C)CC3)c(C)c2c1,38.2,
Cc1ccc(NC(=S)NCCc2ccc(Cl)cc2)c(C)c1,-9.71,
O=C(CSc1ccc(-c2cccs2)nn1)Nc1ccccc1F,,2.33 µM (active)
Cc1ccc2c(c1)C1CN(C)CCC1N2C(=O)Cn1nnc(-c2ccccc2F)n1 (stereo unspecified),27.2,
CS(=O)(=O)N(CC(=O)Nc1ccc(F)cc1)C1CCCCC1,19.4,
CCOC(=O)C1=NN(c2ccc(Cl)cc2)/C(=C/C2=NCCc3cc(OC)c(OC)cc32)S1,,4.15 µM (active)
COc1cccc(/C=C2\C=C(c3ccc(C)cc3)OC2=O)c1OC(C)=O,32.9,
CCOC(=O)c1c(CN2CCOCC2)n(-c2ccccc2)c2ccc(O)cc12,0.0544,
O=C(CCNS(=O)(=O)c1ccc(Br)s1)NCc1ccccc1Cl,3.9,
COc1ccc2c(c1)OC(O)(C(F)(F)C(F)F)CC2=O (stereo unspecified),,0.828 µM (active)
CN(C)[C@@H]1C(=O)C(C(N)=O)=C(O)[C@@]2(O)C(=O)C3=C(O)c4c(O)ccc(Cl)c4[C@@H](O)[C@H]3C[C@@H]12,,0.37 µM (active)
Brc1ccc2ncnc(NCc3cccnc3)c2c1,-2.48,
CCn1nnnc1SCC(=O)c1ccc(C)cc1C,,7.38 µM (active)
COc1ccc(S(=O)(=O)c2c[nH]c(=S)[nH]c2=O)cc1Cl,37.2,
COc1ccccc1NC(=O)C1=C(C)NC2=C(C(=O)CCC2)C1c1ccc(C)o1 (stereo unspecified),17.3,
Cc1ccc(S(=O)(=O)n2nc(OC(=O)C(C)(C)C)cc2N)cc1,0,
COc1cccc(N2C(=O)CC(N3CCc4ccccc4C3)C2=O)c1 (stereo unspecified),23.1,
Nc1cc(OC(=O)c2ccccc2Br)nn1S(=O)(=O)c1ccccc1,48.3,
O=C(NCC(c1cccs1)N1CCOCC1)c1cc(Cl)ccc1[N+](=O)[O-] (stereo unspecified),13.4,
CSCCC(NS(=O)(=O)c1ccc2c(c1)oc(=O)n2C)C(=O)NCc1ccccc1 (stereo unspecified),7.38,
O=C(COC(=O)CCCN1C(=O)c2cccc3cccc(c23)C1=O)NC1CCS(=O)(=O)C1 (stereo unspecified),30.8,
CCc1ccc(OCC(O)CN2CCN(CCO)CC2)cc1 (stereo unspecified),30.8,
Clc1cccc(CN2COc3c(cc(Cl)c4cccnc34)C2)c1,,0.329 µM (active)
CCCCCCC(O)(CCN1CCCCC1)c1ccccc1 (stereo unspecified),17.7,
Cn1c(=O)oc2cc(S(=O)(=O)NCCC(=O)NCc3ccccc3Cl)ccc21,,10.4 µM (active)
